LYPLA1 counter: LYPLA1 inhibitors, primary screen, counter-screen for PME1 inhibitor project, biochemical, fluorescence polarization, FP-Rh probe ABPP; inhibition, % at 5.9 µM; recombinant LYPLA1; AID 2174, 2009; 320,000 compounds, 0.16% hits;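 active = inhibition above the mean of all tested compounds plus 3 SD, set per campaign, cut at about 14% in these data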;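 also: inhibitors block serine hydrolase probe labeling of LYPLA1 so polarization falls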
PME-1 primary: PME-1 inhibitors via competitive probe labeling, primary screen, biochemical, fluorescence polarization, FP-Rh probe, HTS; Protein phosphatase methylesterase 1 (Homo sapiens), Q9Y570; recombinant PME-1; inhibition, % at 5.9 µM; 320,000 compounds, 0.53% hits;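 active = inhibition above the campaign mean of all compounds plus 3 SD, cut at about 26% in these data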;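 also: competitive labeling of PME-1 active site by serine hydrolase directed probe; inhibitors block probe labeling so polarization falls and inhibition rises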
GSTO1 counter: inhibitors of recombinant GSTO1, primary screen, counter-screen for RBBP9 inhibitor project, biochemical, fluorescence polarization. inhibition, % at 5.96 µM. activity-based probe fluorescence polarization. 300,000 compounds, 1.1% hits. AID 1974, 2009. Glutathione S-transferase omega-1 (Homo sapiens), P78417;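 active = inhibition above the campaign mean inhibition plus 3 SD, cut at about 35% in these data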
Target sequence (P78417 whole entry, looked up): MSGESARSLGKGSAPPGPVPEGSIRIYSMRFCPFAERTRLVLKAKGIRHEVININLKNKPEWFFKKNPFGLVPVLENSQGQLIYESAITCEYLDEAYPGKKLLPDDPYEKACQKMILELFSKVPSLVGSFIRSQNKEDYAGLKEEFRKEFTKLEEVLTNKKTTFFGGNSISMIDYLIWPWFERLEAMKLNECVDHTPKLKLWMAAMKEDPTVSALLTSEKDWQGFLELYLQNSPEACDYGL
Fam108B inh: mouse Fam108B serine hydrolase inhibitors, primary screen, counter-screen for RBBP9 inhibitor project, biochemical, fluorescence polarization. 300,000 compounds, 0.33% hits. AID 1947, 2009. inhibition, % at 9.51 µM. recombinant Fam108B, FP-Rh probe fluorescence polarization;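 active = inhibition above the screen mean inhibition plus 3 SD, computed separately per campaign, cut at about 18% in these data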;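 also: inhibitors lower polarization as less probe binds the enzyme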
LYPLA2 inh: LYPLA2 inhibitors, primary screen, counter-screen for PME1 inhibitor project, biochemical, fluorescence polarization, FP-Rh probe ABPP; Acyl-protein thioesterase 2 (Homo sapiens), O95372; recombinant LYPLA2; inhibition, % at 5.9 µM; 320,000 compounds, 0.38% hits; AID 2177, 2009;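 active = inhibition above the screen-wide mean plus 3 SD, limit set per campaign, cut at about 26% in these data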
Target sequence (O95372 whole entry, looked up): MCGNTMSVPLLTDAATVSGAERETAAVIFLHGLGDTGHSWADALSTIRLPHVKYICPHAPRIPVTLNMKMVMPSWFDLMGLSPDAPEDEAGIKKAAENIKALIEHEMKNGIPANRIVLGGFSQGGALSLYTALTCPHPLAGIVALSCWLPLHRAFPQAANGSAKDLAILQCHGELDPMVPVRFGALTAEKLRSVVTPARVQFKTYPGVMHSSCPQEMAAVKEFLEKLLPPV
PAD4 inh: human PAD4 inhibitors, primary screen, biochemical, fluorescence polarization, 1536-well format; Protein-arginine deiminase type-4 (Homo sapiens), Q9UM07; recombinant PAD4, RCA probe fluorescence polarization; inhibition, % at 6.36 µM; 330,000 compounds, 0.41% hits; AID 485272, 2010;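 active = percent inhibition above a cutoff equal to the mean of all tested compounds plus 3 SD, cut at about 15% in these data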
Large screens that a line does not name were inactive. Most compounds without a hit are left out; they make up all but 1.8% or so of the library.

Cc1ccc(NC(=O)CSc2nnc(-c3ccco3)c(-c3ccco3)n2)cc1	GSTO1 counter 37
CC(C)c1ccc(NS(=O)(=O)c2ccc3[nH]cc(C(=O)N4CCC(C(N)=O)CC4)c(=O)c3c2)cc1	GSTO1 counter 55
O=C1C=C(Nc2ccc(O)cc2)C(=O)c2ccccc21	GSTO1 counter 39
CCOC(=O)N1c2ccccc2Sc2ccccc21	none
O=C(Cn1nc(-c2ccccc2)c2ccccc2c1=O)NCCO	none
CCC(=O)Oc1ccc2c(=O)c(-c3ccc4ccccc4n3)c(CC)oc2c1C	none
Cc1ccc(C(=O)CSc2nnc(CNc3nc(-c4ccccc4)cs3)n2C)cc1	GSTO1 counter 37
COc1ccc(NC(=O)CN(C)C(=O)CNC(=O)c2cccs2)cc1	none
Cc1ccc(/C=N/Nc2ccnc3cc(Cl)ccc23)c(C)c1	PME-1 primary 35
Cc1cccc(Cc2c(C)nc3c(C(=O)N4CCN(Cc5ccc6c(c5)OCO6)CC4)cnn3c2C)c1	GSTO1 counter 35
Fc1ccc(-c2nnn3c2nc(NCc2ccccc2)c2ccccc23)cc1	none
C=CCn1c(=O)c2ccccc2n2c(SCC(=O)c3ccccc3)nnc12	GSTO1 counter 36
O=C(CNc1ccccc1)N/N=C/c1c(O)ccc2ccccc12	PME-1 primary 38
COCCCNC(=O)CC1C[C@H](C(=O)N2CCOCC2)[C@@]2(CCC3CCCC3)c3[nH]c4ccc(OC)cc4c3CCN2C1=O (some centres undefined)	none (no result: LYPLA1 counter, PME-1 primary, GSTO1 counter, Fam108B inh, LYPLA2 inh)
CC1=CC(C)(C)Nc2ccc(C)cc21	none
O=C(O)c1ccc(N/N=C/c2ccc(OC(=O)c3cccc(Cl)c3)cc2)cc1	PME-1 primary 41, LYPLA2 inh 41
CCOc1ccccc1NC(=O)c1cc(S(=O)(=O)NCc2ccco2)ccc1F	GSTO1 counter 35
O=C(Nc1ccc[n+](CC(=O)c2cccc3ccccc23)c1)c1ccccc1	none
CCCCN(C(=O)c1cccc(N2C(=O)c3ccccc3C2=O)c1)c1c(N)n(CC(C)C)c(=O)[nH]c1=O	none (no result: GSTO1 counter, Fam108B inh)
ClCC1=Nc2cccc3cccc(c23)N1	GSTO1 counter 55
O=c1cc(-c2ccc(Cl)cc2)oc(=O)[nH]1	none
CCc1ccccc1N(CC(=O)NCc1ccco1)C(=O)CCC(=O)Nc1nccs1	none
Fc1ccc(Cn2c(SCc3ccc(F)c(F)c3)nnc2C(F)(F)F)cc1	none
O=C(N/N=C/c1ccc(O)cc1)c1ccncc1	none
O=C1CCCCN1CCC(=O)N1CCCC(N2CCN(c3cccc(Cl)c3)CC2)C1 (centres undefined)	none
COc1cc(C(=O)N(CCN(C)C)CC2CCCN(Cc3ccccc3F)C2)ccc1C (centres undefined)	none
COc1ccccc1-c1nc2c3ccccc3nc(=S)n2[nH]1	none
O=C(CNC(=O)c1ccc(Br)cc1)NCc1cccnc1	none
CC1=NN(c2ccccc2)C(=O)C1=C(C)C	GSTO1 counter 35
CCN1C(=O)N(c2cccc3ccccc23)C(C)=CC1(C)C	none
O=c1cc(-c2c(F)c(F)c(F)c(F)c2F)oc2c(F)c(F)c(F)c(F)c12	PAD4 inh 46
Cc1cc(C)c2c(N)c(C(=O)NN)sc2n1	PME-1 primary 32
O=c1/c(=C/c2ccccn2)sc2nc3ccccc3n12	none
O=C(COC(=O)c1cnccn1)Nc1ncc(C(F)(F)F)cc1Cl	none (no result: LYPLA1 counter, PME-1 primary, GSTO1 counter, Fam108B inh, LYPLA2 inh)
COc1ccc(S(=O)(=O)N(C)c2ccc(C(=O)N3CCN(C)CC3)cc2)cc1	none
O=C(COC(=O)COc1ccc(Cl)cc1Cl)Nc1cccnc1Cl	GSTO1 counter 35
Cc1ccc2nsnc2c1NS(=O)(=O)c1c(C)ccc2nsnc12	PME-1 primary 31
Cn1c(SCC(=O)NNC(=O)Cc2ccccc2)nc2ccccc2c1=O	none
Cc1ccc(C)c(S(=O)(=O)N2CCN(C(=O)c3cncc(Br)c3)CC2)c1	none
CCCCOC(=O)c1ccc(NC(=O)Nc2ccc(OC)c(OC)c2)cc1	PME-1 primary 40
CNc1ccc(Br)cc(C(=O)/C=C/c2cccc(OC)c2)c1=O	GSTO1 counter 36
O=C1CNC(=S)N1CCc1ccc(O)c(O)c1	GSTO1 counter 60
O=C(NNC(=O)c1cc(O)c(O)c(O)c1)NC1CCCCC1	GSTO1 counter 36
Oc1cc(-n2cccn2)c(O)cc1-n1cccn1	GSTO1 counter 70
C=CCNC(=S)Nc1ccccc1-c1nnc2n1CCCCC2	none
O=C(CCCNC(=O)c1ccc(Cl)cc1)OCc1cccc(Br)c1	none
CC1=NN(C(N)=S)C(=O)C1N=Nc1c(C)cc(C)cc1C (centres undefined)	none
O=C(O)CN1C(=O)c2ccc(Oc3ccc([N+](=O)[O-])cc3)cc2C1=O	none
COc1ccc(-c2cc(-c3ccc(Cl)cc3)n[nH]2)c(O)c1	PME-1 primary 42
Cc1ccc(NC(=O)CN2C(=O)S/C(=C\c3cccn3-c3cccc(C(=O)O)c3)C2=O)c(C)c1	LYPLA2 inh 30
O=c1cc(N=Nc2ccc(Cl)cc2)[nH]c(=O)[nH]1	GSTO1 counter 47
O=C1CN(C(=O)c2ccccc2F)C(c2ccccc2)c2cc(F)ccc2N1 (centres undefined)	PME-1 primary 30
Cc1ccc2nc(CCl)[n+]([O-])c(-c3ccccc3)c2c1	GSTO1 counter 36
O=C(O)CC(NC(=O)/C(=C/c1ccccc1)NC(=O)c1ccccc1)c1ccccc1 (centres undefined)	none
CC(=O)c1ccc(S(=O)(=O)Nc2ccc(N3CCOCC3)cc2)cc1	none
O=C(CCCOc1cccc(Br)c1)NCCOc1ccccc1	none
O=C(N=Nc1c(O)[nH]c2ccccc12)c1cccs1	PME-1 primary 28
Cc1[nH]c2ccccc2c1/C=C/c1nc2ccccc2c(=O)n1CCO	PME-1 primary 70
CC(C)CC(=O)NC(c1ccccc1Cl)c1c(O)ccc2ccccc12 (centres undefined)	PME-1 primary 47
COc1ccc(NC(=O)Nc2c(O)ccc3ccccc23)cc1	GSTO1 counter 37
CC(C)CCN1C(=O)c2cccc3c(N)ccc(c23)C1=O	PAD4 inh 24
COC(=O)[C@]1(Cc2ccccc2)N[C@H](CN(C)C(=O)Nc2ccc(C)cc2)[C@@H]2C(=O)N(C)C(=O)[C@@H]21	none (no result: LYPLA1 counter, PME-1 primary, GSTO1 counter, Fam108B inh, LYPLA2 inh)
CN(CCOC(=O)CN1C(=O)c2ccccc2C1=O)C1=NS(=O)(=O)c2ccccc21	none
